MCF10A rereplic = DNA re-replication induction in MCF 10a cells; actives 2.9% (n = 350,000); Potency, µM (top dose mostly 46.1 µM), for inactives: at the top dose activity, positive = re-replication, hits mostly activators; MCF 10A DNA re-replication, Hoechst nuclear intensity, 48 h; note: % of control where 0% means no effect; nearly all actives have a fitted effect of over 50% in size
KB-3-1 tox = KB-3-1 parental cell cytotoxicity; KB-3-1 viability, CellTiter-Glo ATP luminescence, 72 h; Potency, µM (doses to about 46.1 µM), usual class: cytotoxic; actives 1.4% (n = 400,000); note: % is set by controls: 0 for no effect and ±100 for the full control effect; nearly all actives have a fitted effect of over 60% in size
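KB-3-1 cells, DMEM (no phenol red) + 10% FBS; compound by pin transfer, 72 h, 37 °C. Readout: CellTiter-Glo luminescence after 10 min. Data normalized, curve-fitted.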
KB-V1 cytotox = KB-V1 MDR subline cytotoxicity; actives 3.4% (n = 400,000); Potency, µM (highest dose often 46.1 µM), usual class: cytotoxic; AID 1347076; KB-V1 MDR cells viability, CellTiter-Glo, 72 h; note: % is set by controls: 0 for no effect and ±100 for the full control effect; nearly all actives have a fitted effect of over 60% in size
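Cytotoxicity via CellTiter-Glo luminescence after 72 h compound exposure at 37 degrees C. Cells: drug-selected KB-V1 line, DMEM phenol-red free plus 10% FBS. Compounds tested at multiple concentrations; normalized data fitted to concentration-effect curves.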
SW480 rereplic = inducers of DNA re-replication in SW480 colon cancer cells | SW480 DNA re-replication, Hoechst DNA content imaging, 48 h | Potency, µM (top dose mostly 46.1 µM), for inactives: at the highest dose re-replication activation, usual class: activators | actives 1.8% (n = 340,000); note: % of control where 0% means no effect; nearly all actives have a fitted effect of over 55% in size
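Quantitative HTS format with DMSO vehicle controls; 48 hr drug incubation at 37 C, then 40 min Hoechst staining and scanning imager measurement at 405 nm excitation.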
ELG1 DNA repair = inhibitors of ELG1-dependent DNA repair in HEK293T cells; HEK293T ELG1-luciferase reporter, luminescence, 16 h; DNA damage induced by 5-fluorouridine; Potency, µM (series often up to 46.1 µM), for the others: top-dose activity change, negative = inhibition, actives largely listed as inhibitors; actives 2.3% (n = 330,000); note: % is set by controls: 0 for no effect and ±100 for the full control effect; nearly all actives have a fitted effect of over 55% in size
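Quantitative HTS, concentration-response format. 2,000 cells/well co-treated with 5-fluorouridine and compound, 16 hr in 5% CO2 at 37 °C; ONE-Glo luminescence read after 30 min.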
* = called active by the depositor; i = inactive; ? = inconclusive; . = no result shown. Shown are actives, neighbours in structure and some others; about 8.2% of the full set was active somewhere. Calls come from the whole dose curve; as a rule, active = well fitted curve in the direction sought with a large enough effect; inconclusive = small, poorly fitted or top-dose-only effect, or another doubt; inactive = no such curve, though single readings can be large; an effect the other way counts as inactive or inconclusive. Potency is the fitted concentration of half-maximal effect.

SMILES | MCF10A rereplic | KB-3-1 tox | KB-V1 cytotox | SW480 rereplic | ELG1 DNA repair
O=C(Nc1cccc(NC(=O)c2ccc(-c3cccc(Br)c3)o2)c1)c1ccco1 | 20.7% | i | 23.1µM* | ? | 9.2µM*
COc1cccc(C2CC(=O)N3CN(C4CCCCC4)CSC3=C2C#N)c1 (centres undefined) | . | i | i | . | .
COc1c(/C=N/Nc2ccc([N+](=O)[O-])cc2[N+](=O)[O-])c(C)nn1-c1ccccc1 | 8.6% | i | i | -10.6% | -8.4%
O=C(O)c1ccc(NC(=O)[C@H](Cc2ccc(O)cc2)NC(=O)c2ccccc2)cc1 | 0.7% | . | . | -0.1% | .
O=C(NNS(=O)(=O)c1ccc(CCCl)cc1)C(O)(c1ccccc1)c1ccccc1 | -6.8% | i | 16.4µM* | -6.6% | -4.0%
O=[N+]([O-])c1cccc(-c2nc3ccc([N+](=O)[O-])cc3[nH]2)c1 | 3.9% | i | ? | 32.6% | -19.1%
COc1ccc(OC)c(CCNC(=O)c2cnn(-c3ccccc3)c2C2CCN(C(=O)OC(C)(C)C)CC2)c1 | . | i | i | . | .
COc1ccc(S(=O)(=O)N2CCCCCC2)cc1C(=O)NCCOc1ccc(C)cc1 | 25.7% | i | 9.2µM* | 22.4% | ?
CC(=O)Nc1ccc(S(=O)(=O)N(C)CC(=O)OC(C)C(=O)NC2CCCCC2)cc1 (centres undefined) | 1.5% | i | i | -0.5% | 17.4%
CCc1cccc2c(C(=O)CN3C(=O)NC4(CCCCC4)C3=O)c[nH]c12 | 13µM* | ? | ? | -1.3% | ?
Cc1cc2cc(C#N)c(NCCNC(=S)NCCCN3CCOCC3)nc2cc1C | 20.6µM* | i | ? | 16.4µM* | -14.6%
Cc1cc(C)n(-c2ccn(Cc3ccc(Cl)cc3Cl)c(=O)n2)n1 | 2.1% | i | 7.31µM* | -4.1% | ?
COc1ccc(CCNC(=O)CN2C(=O)NC(c3ccccc3)(c3ccccc3)C2=O)cc1 | -3.7% | . | . | -0.2% | 25.9µM*
CCc1ccc(/C=C/C(=O)C2C(=O)c3ccccc3C2=O)cc1 | ? | i | i | ? | ?
Cc1cc(C)c(NC(=O)Cn2c(=O)n(CCC(=O)NCc3ccc4c(c3)OCO4)c(=O)c3ccccc32)c(C)c1 | . | i | i | . | .
O=C1C=C(NCc2ccncc2)CC(c2ccccc2)C1 (centres undefined) | 3.2% | i | i | 0.1% | -4.6%
CCOc1cc(C(=O)OCC(=O)c2c(C)[nH]c3ccccc23)ccc1OCC(=O)N1CCOCC1 | 24.0% | i | ? | -3.8% | 16.4µM*
C#CCOCCOCCOCCNc1nc(N2CCN(C(=O)CCCCCCCCCCNC(=O)[C@@H](CCSC)n3cc(CCO)nn3)CC2)nc(N2CCN(C(=O)CCCCCCCCCCNC(=O)[C@H]([C@@H](C)CC)n3cc(CCCCN=C(N)N)nn3)CC2)n1 | -10.4% | 16.4µM* | ? | -7.2% | ?
COc1ccc2c(c1)CC1c3c(cc4c(c3-2)OCO4)CC[N+]1(C)[O-] (centres undefined) | -7.7% | i | i | -13.0% | 12.9%
Cc1onc(-c2ccccc2Cl)c1C(=O)N/N=C(\N)COc1ccc(Cl)cc1 | 15.3% | ? | 14.6µM* | -0.8% | -5.7%
C[n+]1c(/C=C/c2ccc(F)cc2)ccc2ccccc21 | . | ? | i | . | .
O=C1CC(c2ccco2)CC(O)=C1C=Nc1cc(Cl)cc(Cl)c1 (centres undefined) | 3.4% | i | i | -3.7% | 5.0%
COc1ccc(CCNC(=O)c2cc(S(=O)(=O)N3CCC4(CC3)OCCO4)ccc2F)cc1OC | -0.6% | i | i | -12.0% | 9.2µM*
O=C(Nc1ccc2nc(SCCOc3ccccc3)sc2c1)c1ccc2c(c1)OCO2 | . | i | i | . | .
CN1CC(c2ccccc2)C2(SC(=S)N(Cc3ccco3)C2=O)C12C(=O)Nc1ccccc12 (centres undefined) | 6.51µM* | 20.6µM* | ? | ? | ?
CCOc1ccc(NC(=O)CN(C)CC(=O)Nc2cc(Cl)ccc2C#N)cc1OCC | 0.5% | i | i | -0.4% | ?
Oc1cccc2ccc(/C=C/c3cccs3)nc12 | ? | ? | i | 11.2µM* | ?
OC(c1ccc(F)c(F)c1)c1ncc(-c2ccc(F)cc2)[nH]1 (centres undefined) | . | i | i | . | .
O=[N+]([O-])c1ccc(Oc2cccc3cccnc23)c([N+](=O)[O-])c1 | 20.6µM* | i | 20.6µM* | ? | -0.9%
CCOc1ccc(NC(=O)c2cccc3ccccc23)cc1 | 24.4% | ? | 5.8µM* | ? | -23.8%

High-throughput results from PubChem.
